Laboratory results from ChEMBL document CHEMBL3988442, “University of Dundee, Small-Polar-MMV Screening Library” (2021).
For some of these results: Measured potencies and affinities stand elsewhere.

Experiments:
Design in all cases: scale not given: direction of the effect not stated beside the values
[1] = target: Protein translocase subunit SecA (Escherichia coli (strain K12)) (UniProt P10408); assay: Assay to Identify E. coli SecA ATPase Inhibitors; format: functional; details: 30 µM
[2] = target: T1, Ubiquitin-activating enzyme e1, putative (Leishmania donovani (strain BPK282A1)) (UniProt E9BSI1); assay: Leishmania donovani Ubiquitin Activating Enzyme (LdE1); format: functional; details: 30 µM
T1 sequence (whole entry): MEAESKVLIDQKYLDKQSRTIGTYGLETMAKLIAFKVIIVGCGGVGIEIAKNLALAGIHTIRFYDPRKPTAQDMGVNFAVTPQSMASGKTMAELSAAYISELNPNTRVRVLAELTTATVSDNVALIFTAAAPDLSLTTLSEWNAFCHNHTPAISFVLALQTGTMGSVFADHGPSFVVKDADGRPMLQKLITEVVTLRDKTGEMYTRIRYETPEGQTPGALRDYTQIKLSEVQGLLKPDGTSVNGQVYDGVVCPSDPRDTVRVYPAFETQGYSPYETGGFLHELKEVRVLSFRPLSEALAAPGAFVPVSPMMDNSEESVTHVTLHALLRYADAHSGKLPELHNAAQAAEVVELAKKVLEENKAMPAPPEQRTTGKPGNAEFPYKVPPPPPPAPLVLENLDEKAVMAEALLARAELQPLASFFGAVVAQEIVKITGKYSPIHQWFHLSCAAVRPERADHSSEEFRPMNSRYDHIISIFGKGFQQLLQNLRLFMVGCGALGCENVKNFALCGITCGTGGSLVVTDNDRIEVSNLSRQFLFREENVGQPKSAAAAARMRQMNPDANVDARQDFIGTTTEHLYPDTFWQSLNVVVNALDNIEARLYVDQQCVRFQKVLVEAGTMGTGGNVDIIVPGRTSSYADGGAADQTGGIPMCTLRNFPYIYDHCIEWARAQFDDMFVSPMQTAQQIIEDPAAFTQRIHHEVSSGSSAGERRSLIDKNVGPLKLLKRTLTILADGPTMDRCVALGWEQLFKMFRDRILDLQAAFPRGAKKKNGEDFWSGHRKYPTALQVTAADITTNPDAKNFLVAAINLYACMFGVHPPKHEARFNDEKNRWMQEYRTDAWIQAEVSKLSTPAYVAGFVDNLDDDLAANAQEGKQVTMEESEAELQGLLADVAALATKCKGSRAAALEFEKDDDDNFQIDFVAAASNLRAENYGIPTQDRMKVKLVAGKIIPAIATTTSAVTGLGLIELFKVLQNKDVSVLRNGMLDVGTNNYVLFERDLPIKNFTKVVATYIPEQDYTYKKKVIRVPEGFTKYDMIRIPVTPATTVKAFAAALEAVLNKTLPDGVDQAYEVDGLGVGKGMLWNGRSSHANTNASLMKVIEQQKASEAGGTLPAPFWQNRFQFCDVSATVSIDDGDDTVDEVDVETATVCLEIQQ

[3] = target: AMP-activated protein kinase, AMPK (Homo sapiens) (UniProt P54646+O43741+P54619+Q9UGJ0+Q9Y478+Q13131+Q9UGI9); assay: AMP-dependent Kinase enzyme assay. An in vitro enzyme assay that detects ADP turnover that is directly proportional to AMPK activity. This uses naive AMPK that is activated during the assay with MK-8722; format: functional; details: 30 µM
[4] = target: Sialic acid-binding Ig-like lectin 9 (Homo sapiens) (UniProt Q9Y336); assay: Hs-Siglec9 ALPHAscreen SOP 20170721; details: 10 µM
Trypanosoma cruzi = assay: Trypanosoma cruzi phosphomannomutase and mannose-1-phosphate guanylyltransferase assay; format: functional; details: 10 µM
[5] = target: T2, Arginase-2, mitochondrial (Homo sapiens) (UniProt P78540); assay: in vitro enzyme assay to detect the production of urea directly proportional to the activity of Arginase II; format: functional; details: 33.3 µM; further: in the data most compounds retested in dose-response had high values
T2 sequence (whole entry): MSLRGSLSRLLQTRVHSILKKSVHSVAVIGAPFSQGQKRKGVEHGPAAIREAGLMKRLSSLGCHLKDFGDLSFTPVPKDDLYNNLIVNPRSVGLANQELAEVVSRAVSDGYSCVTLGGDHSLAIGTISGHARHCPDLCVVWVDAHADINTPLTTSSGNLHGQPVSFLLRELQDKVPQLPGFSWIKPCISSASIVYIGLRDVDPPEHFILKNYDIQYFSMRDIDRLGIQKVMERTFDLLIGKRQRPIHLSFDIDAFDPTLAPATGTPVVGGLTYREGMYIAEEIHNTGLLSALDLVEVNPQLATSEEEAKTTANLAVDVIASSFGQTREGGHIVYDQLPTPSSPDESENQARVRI

[6] = target: T3, Proteasome subunit beta (Trypanosoma cruzi) (UniProt O96673); assay: Trypanosoma cruzi proteasome chymotrypsin-like activity (TcProtChymo) assay.; further: in the data most compounds retested in dose-response had high values; format: functional; details: 9.37 µM
T3 sequence (whole entry): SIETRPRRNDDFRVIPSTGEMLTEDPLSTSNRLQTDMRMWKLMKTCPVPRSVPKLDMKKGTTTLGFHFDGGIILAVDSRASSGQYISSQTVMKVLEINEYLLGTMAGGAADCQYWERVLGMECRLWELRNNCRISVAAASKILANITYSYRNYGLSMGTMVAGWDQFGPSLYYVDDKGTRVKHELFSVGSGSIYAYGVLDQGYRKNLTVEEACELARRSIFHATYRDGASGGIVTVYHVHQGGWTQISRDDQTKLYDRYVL

Homo sapiens = organism: Homo sapiens; assay: To identify inhibition of the IFN signalling (Jak-Stat) pathway via expression of an eGFP reporter gene under the control of an IFN-stimulated response element (ISRE) containing MxA promoter.; format: functional; details: 30 µM
[7] = target: T4, Tyrosyl-tRNA synthetase, putative (Trypanosoma cruzi (strain CL Brener)) (UniProt Q4DSP6); assay: Trypanosoma cruzi tyrosyl tRNA synthetase (TcYRS) _High Tyrosine SOP; format: functional; details: 30 µM; further: in the data most compounds retested in dose-response had high values
T4 sequence (whole entry): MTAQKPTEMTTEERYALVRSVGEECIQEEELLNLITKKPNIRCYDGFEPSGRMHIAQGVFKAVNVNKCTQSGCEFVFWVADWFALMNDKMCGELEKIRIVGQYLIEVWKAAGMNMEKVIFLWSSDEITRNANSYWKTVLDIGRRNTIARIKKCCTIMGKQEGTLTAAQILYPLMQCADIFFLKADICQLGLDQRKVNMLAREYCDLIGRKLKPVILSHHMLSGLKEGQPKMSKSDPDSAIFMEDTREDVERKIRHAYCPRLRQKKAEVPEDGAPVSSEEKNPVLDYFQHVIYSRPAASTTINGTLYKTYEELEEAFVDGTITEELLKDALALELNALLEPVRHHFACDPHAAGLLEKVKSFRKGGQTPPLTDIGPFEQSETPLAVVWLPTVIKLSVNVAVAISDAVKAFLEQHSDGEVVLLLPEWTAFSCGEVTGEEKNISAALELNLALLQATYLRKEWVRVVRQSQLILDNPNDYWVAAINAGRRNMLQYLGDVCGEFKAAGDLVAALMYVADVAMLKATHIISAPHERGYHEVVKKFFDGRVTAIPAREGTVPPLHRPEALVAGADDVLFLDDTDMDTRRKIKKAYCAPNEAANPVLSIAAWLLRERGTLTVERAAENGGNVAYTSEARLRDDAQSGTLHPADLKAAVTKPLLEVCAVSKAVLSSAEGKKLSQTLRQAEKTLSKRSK

[8] = target: T4, Tyrosyl-tRNA synthetase, putative (Trypanosoma cruzi (strain CL Brener)); assay: Trypanosoma cruzi tyrosyl tRNA synthetase (TcYRS) SOP; format: functional; details: 30 µM
[9] = target: Chromo domain-containing protein 1 (Saccharomyces cerevisiae (strain ATCC 204508 / S288c) (Baker's yeast)) (UniProt P32657); assay: ScCHD-1 Enzyme Inhibition Assay; format: functional; details: 30 µM; further: in the data most compounds retested in dose-response had high values
Chain of Chromo domain-containing protein 1 (Saccharomyces cerevisiae (strain ATCC 204508 / S288c) (Baker's yeast)) (P32657 whole entry, the tested form may be a part): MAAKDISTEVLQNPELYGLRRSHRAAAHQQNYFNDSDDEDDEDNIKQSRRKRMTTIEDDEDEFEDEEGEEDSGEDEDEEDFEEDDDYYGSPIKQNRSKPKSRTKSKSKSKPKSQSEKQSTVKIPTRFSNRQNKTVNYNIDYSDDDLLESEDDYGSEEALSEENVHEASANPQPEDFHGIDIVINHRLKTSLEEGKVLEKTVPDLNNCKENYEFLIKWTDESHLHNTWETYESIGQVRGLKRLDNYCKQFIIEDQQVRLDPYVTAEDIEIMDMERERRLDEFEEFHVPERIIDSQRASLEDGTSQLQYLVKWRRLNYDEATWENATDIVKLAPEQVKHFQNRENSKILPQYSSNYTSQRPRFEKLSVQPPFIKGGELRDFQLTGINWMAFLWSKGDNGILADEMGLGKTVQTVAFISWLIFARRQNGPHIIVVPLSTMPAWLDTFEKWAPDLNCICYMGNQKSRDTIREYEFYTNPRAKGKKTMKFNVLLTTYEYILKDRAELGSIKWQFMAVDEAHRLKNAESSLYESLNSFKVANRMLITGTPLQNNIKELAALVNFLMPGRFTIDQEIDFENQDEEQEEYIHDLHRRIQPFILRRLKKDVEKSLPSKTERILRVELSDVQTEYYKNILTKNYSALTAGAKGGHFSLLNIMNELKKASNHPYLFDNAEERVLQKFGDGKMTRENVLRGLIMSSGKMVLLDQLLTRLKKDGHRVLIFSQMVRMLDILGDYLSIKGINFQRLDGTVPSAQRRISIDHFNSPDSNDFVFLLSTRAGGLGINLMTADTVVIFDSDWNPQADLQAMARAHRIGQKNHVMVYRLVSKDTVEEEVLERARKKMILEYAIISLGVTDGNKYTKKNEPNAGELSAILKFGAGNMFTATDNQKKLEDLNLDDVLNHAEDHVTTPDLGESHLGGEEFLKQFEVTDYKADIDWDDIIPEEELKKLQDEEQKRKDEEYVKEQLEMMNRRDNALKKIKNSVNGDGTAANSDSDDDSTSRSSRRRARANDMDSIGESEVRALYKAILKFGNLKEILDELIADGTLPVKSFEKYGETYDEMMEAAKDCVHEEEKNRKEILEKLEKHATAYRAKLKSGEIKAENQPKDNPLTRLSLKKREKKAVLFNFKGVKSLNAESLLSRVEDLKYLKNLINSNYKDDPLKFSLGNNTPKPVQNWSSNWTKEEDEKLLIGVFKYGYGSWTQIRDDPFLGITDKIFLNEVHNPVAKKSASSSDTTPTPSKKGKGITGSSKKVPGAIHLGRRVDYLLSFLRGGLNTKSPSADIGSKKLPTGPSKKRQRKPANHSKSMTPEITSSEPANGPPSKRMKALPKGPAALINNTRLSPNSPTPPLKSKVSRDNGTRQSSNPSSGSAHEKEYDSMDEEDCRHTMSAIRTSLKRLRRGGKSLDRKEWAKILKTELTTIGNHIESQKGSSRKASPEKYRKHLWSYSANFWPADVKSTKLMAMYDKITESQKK

Chain of Protein translocase subunit SecA (Escherichia coli (strain K12)) (P10408 whole entry): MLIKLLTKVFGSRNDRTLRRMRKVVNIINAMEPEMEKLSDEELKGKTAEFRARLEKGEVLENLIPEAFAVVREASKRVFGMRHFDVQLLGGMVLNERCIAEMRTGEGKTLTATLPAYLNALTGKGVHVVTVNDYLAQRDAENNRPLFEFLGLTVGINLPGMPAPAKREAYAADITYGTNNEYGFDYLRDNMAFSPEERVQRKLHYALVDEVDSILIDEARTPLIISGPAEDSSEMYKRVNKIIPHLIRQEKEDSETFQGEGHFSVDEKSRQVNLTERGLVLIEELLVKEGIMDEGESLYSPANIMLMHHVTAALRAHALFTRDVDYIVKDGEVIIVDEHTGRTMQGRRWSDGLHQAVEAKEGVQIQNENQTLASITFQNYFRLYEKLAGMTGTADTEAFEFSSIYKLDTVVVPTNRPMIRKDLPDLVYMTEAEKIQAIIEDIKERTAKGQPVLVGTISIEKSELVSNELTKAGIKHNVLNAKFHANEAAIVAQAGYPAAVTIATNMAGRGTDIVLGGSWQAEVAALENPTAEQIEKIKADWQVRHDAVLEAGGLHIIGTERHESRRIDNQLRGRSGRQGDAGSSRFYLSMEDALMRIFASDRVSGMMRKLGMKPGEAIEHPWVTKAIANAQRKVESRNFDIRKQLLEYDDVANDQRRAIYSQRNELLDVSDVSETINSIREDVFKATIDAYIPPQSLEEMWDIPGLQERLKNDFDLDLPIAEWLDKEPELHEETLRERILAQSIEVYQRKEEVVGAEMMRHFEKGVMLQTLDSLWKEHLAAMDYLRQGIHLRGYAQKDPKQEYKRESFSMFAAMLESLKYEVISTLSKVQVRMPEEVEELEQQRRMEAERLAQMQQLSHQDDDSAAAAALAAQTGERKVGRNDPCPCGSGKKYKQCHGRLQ
Chain of Sialic acid-binding Ig-like lectin 9 (Homo sapiens) (Q9Y336 whole entry): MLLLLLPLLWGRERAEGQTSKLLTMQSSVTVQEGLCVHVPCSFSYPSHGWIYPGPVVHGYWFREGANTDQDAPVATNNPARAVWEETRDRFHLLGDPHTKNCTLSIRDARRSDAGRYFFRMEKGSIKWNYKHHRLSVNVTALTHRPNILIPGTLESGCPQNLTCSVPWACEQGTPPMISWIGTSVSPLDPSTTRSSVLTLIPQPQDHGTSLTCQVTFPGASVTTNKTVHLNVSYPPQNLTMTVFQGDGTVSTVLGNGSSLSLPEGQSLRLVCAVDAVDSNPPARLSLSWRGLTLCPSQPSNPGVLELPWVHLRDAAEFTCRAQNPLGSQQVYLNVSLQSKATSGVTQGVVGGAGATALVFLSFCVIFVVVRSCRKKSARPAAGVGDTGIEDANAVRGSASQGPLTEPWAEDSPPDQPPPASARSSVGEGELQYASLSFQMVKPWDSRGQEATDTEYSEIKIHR

SMILES: CN(C)Cc1ccnc(C2CCCN2Cc2cc[nH]n2)n1 (stereo unspecified)
- Percent Effect [1]: -6.5%
- Percent Effect [2]: -6.76%
- Percent Effect [3]: 10.3%
- Percent Effect [4]: -1.81%
- Percent Effect (Trypanosoma cruzi): -1.78%
- Percent Effect [5]: -1.16%
- Percent Effect [6]: 6.08%
- Percent Effect (Homo sapiens): -0.845%
- Percent Effect [7]: 3.23%
- Percent Effect [8]: 3.9%
- Percent Effect [9]: 1.51%

SMILES: CC(C)NC(=O)N1CCC2(COCc3cnc(-c4cccnc4)nc32)C1 (stereo unspecified)
- Percent Effect [1]: -3.55%
- Percent Effect [2]: 2.7%
- Percent Effect [3]: 6.5%
- Percent Effect [4]: 0.534%
- Percent Effect (Trypanosoma cruzi): -6.94%
- Percent Effect [5]: 4.78%
- Percent Effect [6]: 12%
- Percent Effect (Homo sapiens): 6.17%
- Percent Effect [7]: 1.08%
- Percent Effect [8]: 5.13%
- Percent Effect [9]: 2.74%

SMILES: CCCc1noc(CN2CCCC2c2ccsc2)n1 (stereo unspecified)
- Percent Effect [1]: -2.78%
- Percent Effect [2]: -10.1%
- Percent Effect [3]: -1.69%
- Percent Effect [4]: -2.76%
- Percent Effect (Trypanosoma cruzi): 1.04%
- Percent Effect [5]: -8.37%
- Percent Effect [6]: 3.19%
- Percent Effect (Homo sapiens): 11.1%
- Percent Effect [7]: 0.493%
- Percent Effect [8]: 1.27%
- Percent Effect [9]: 6.54%

SMILES: CCCC1CCCN(Cc2csc(-c3cnn(C)c3)n2)CC1 (stereo unspecified)
- Percent Effect [1]: -2.48%
- Percent Effect [2]: -5.26%
- Percent Effect [3]: -0.945%
- Percent Effect [4]: -3.96%
- Percent Effect (Trypanosoma cruzi): -0.376%
- Percent Effect [5]: -5.75%
- Percent Effect [6]: 20.4%
- Percent Effect (Homo sapiens): 20.6%
- Percent Effect [7]: 8.33%
- Percent Effect [8]: 19.5%
- Percent Effect [9]: -4.84%

SMILES: CCSCCC(=O)Nc1ncn(Cc2cccnc2)n1
- Percent Effect [1]: -2.86%
- Percent Effect [2]: 5.33%
- Percent Effect [3]: -3.63%
- Percent Effect [4]: 8.4%
- Percent Effect (Trypanosoma cruzi): -5.16%
- Percent Effect [5]: 3.65%
- Percent Effect [6]: 17.8%
- Percent Effect (Homo sapiens): 9.04%
- Percent Effect [7]: 4.92%
- Percent Effect [8]: 13.6%
- Percent Effect [9]: -5.58%

SMILES: CN(C)c1cc(C(=O)NCCc2nnc(-c3ccco3)[nH]2)ccn1
- Percent Effect [1]: -2.63%
- Percent Effect [2]: 2.63%
- Percent Effect [3]: 0.765%
- Percent Effect [4]: -1.33%
- Percent Effect (Trypanosoma cruzi): -2.63%
- Percent Effect [5]: -4.73%
- Percent Effect [6]: 5.46%
- Percent Effect (Homo sapiens): 0.0854%
- Percent Effect [7]: 4.25%
- Percent Effect [8]: 10.4%
- Percent Effect [9]: -3.29%

SMILES: CN1CCN(C(=O)NC2CC2)Cc2cccnc21
- Percent Effect [1]: -0.328%
- Percent Effect [2]: 10.7%
- Percent Effect [3]: -1.13%
- Percent Effect [4]: 3.38%
- Percent Effect (Trypanosoma cruzi): -1.35%
- Percent Effect [5]: -23.5%
- Percent Effect [6]: 12%
- Percent Effect (Homo sapiens): -4.24%
- Percent Effect [7]: 6.25%
- Percent Effect [8]: 25%
- Percent Effect [9]: -7.54%

SMILES: O=C1NC2(CCN(C(=O)Cc3ccsc3)CC2)CC1c1ccncc1 (stereo unspecified)
- Percent Effect [1]: 2.65%
- Percent Effect [2]: 10.4%
- Percent Effect [3]: 2.31%
- Percent Effect [4]: -7.01%
- Percent Effect (Trypanosoma cruzi): -7.99%
- Percent Effect [5]: 16.1%
- Percent Effect [6]: 11.1%
- Percent Effect (Homo sapiens): 5.79%
- Percent Effect [7]: 6.35%
- Percent Effect [8]: 14.1%
- Percent Effect [9]: -9.26%

SMILES: Cc1noc(C)c1CN(C)CC1CCCN1c1cccnn1 (stereo unspecified)
- Percent Effect [1]: -3.03%
- Percent Effect [2]: 13%
- Percent Effect [3]: 1.18%
- Percent Effect [4]: -2.33%
- Percent Effect (Trypanosoma cruzi): 0.0979%
- Percent Effect [5]: 0.21%
- Percent Effect [6]: 11.7%
- Percent Effect (Homo sapiens): 11.2%
- Percent Effect [7]: 6.67%
- Percent Effect [8]: 18.8%
- Percent Effect [9]: -25.9%

SMILES: COCCn1nc(C(=O)N(C)Cc2cnn(C)c2)ccc1=O
- Percent Effect [1]: -6.3%
- Percent Effect [2]: 15.8%
- Percent Effect [3]: -7.26%
- Percent Effect [4]: -8.02%
- Percent Effect (Trypanosoma cruzi): 4.38%
- Percent Effect [5]: -8.28%
- Percent Effect [6]: 14.7%
- Percent Effect (Homo sapiens): 9.08%
- Percent Effect [7]: 5.32%
- Percent Effect [8]: -2.6%
- Percent Effect [9]: -9.82%

SMILES: CC1CCCN(C(=O)CCc2cccnc2)C1 (stereo unspecified)
- Percent Effect [1]: 2.47%
- Percent Effect [2]: 17.7%
- Percent Effect [3]: 0.257%
- Percent Effect [4]: -8.86%
- Percent Effect (Trypanosoma cruzi): -5.57%
- Percent Effect [5]: 6.84%
- Percent Effect [6]: 7.29%
- Percent Effect (Homo sapiens): 25.3%
- Percent Effect [7]: 3.45%
- Percent Effect [8]: 16.5%
- Percent Effect [9]: -0.749%
